Test [1] is described as follows: Nuclear factor erythroid 2-related factor 2/antioxidant responsive element (Nrf2/ARE) small molecule agonists: qHTS cell viability counter screen in human keratinocytes (AID 1919968; active = well fitted curve in the direction sought with a large enough effect in the repeat runs; an effect the other way counts as inactive or inconclusive; also: nearly all actives have a fitted effect of over 55% in size). In short, it runs like this: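 Viability counter-screen: KeratinoSens reporter cells, DMSO-delivered compounds, 23 h at 37 C, CellTiter-Fluor fluorescence.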
The nature of test [2]: Nuclear factor erythroid 2-related factor 2/antioxidant responsive element (Nrf2/ARE) small molecule agonists: luciferase reporter gene qHTS assay in human keratinocytes (AID 1919969). Also: nearly all actives have a fitted effect of over 35% in size. Also: potency is read from the fitted curve at half-maximal effect. Background: Reporter assays use an easily measured gene product as a stand-in for the process of interest.
Test [3] concerns the target Gonadotropin-releasing hormone receptor (Homo sapiens) (UniProt P30968). Put plainly: Human gonadotropin-releasing hormone receptor (GnRHR) small molecule agonists, calcium flux assay in GnRHR-HEK293 cells (AID 1920063). Also: nearly all actives have a fitted effect of over 35% in size. In short, it runs like this: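 Tox21-format agonist screen using human GnRHR-expressing HEK293 cells and a fluorescent calcium dye; kinetic 3-min fluorescence reading after compound addition, 15-point concentration series run in triplicate.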
(Calcium assays in cells follow changes in intracellular calcium, usually with a dye or a luminescent sensor.)

For test [4], the target named is KiSS-1 receptor (Homo sapiens) (UniProt Q969F8). Put plainly: Human kisspeptin (KISS1R) small molecule agonists, calcium flux assay in KISS1R-HEK293 cells (AID 1920064; active = well fitted curve in the direction sought with a large enough effect in the repeat runs; an effect the other way counts as inactive or inconclusive). In short, it runs like this: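 Intracellular calcium mobilization in KISS1R-HEK293 cells was recorded by fluorescence (Ex/Em 480/540) for 3 min following compound addition to cells pre-loaded 1 h with calcium dye.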

Test [5] in a line: p53 small molecule agonists, cell-based qHTS assay with human liver microsomes: qHTS cell viability counter screen (AID 1963579). Also: nearly all actives have a fitted effect of over 45% in size. In outline:
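p53RE-bla cells, 4,000/well, dosed 5 hours after plating, with human liver microsomes (0.5 mg/mL final) plus NADPH (0.5 mg/mL final), 16 hours at 37 C. Viability read as CellTiter-Glo luminescence after 30 min at room temperature.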
For orientation: In qHTS, concentration-response curves come from the screen itself.

Test [6] in a line: p53 small molecule agonists, cell-based qHTS assay with rat liver microsomes: qHTS cell viability counter screen (AID 1963580). Also: nearly all actives have a fitted effect of over 45% in size. In short, it runs like this:
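In HCT-116 cells carrying a p53 response element-bla reporter, compounds were metabolically activated in situ by rat liver microsomes with NADPH over 16 h. Cell ATP content then served as the cytotoxicity measure.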

Test [7] is described as follows: p53 small molecule agonists, cell-based qHTS assay: qHTS cell viability counter screen (AID 1963581). Also: nearly all actives have a fitted effect of over 45% in size. In outline:
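Compounds are pinned onto HCT-116 p53RE-bla cells and left 16 h at 37 C. Following the reporter FRET read, ATP is quantified by CellTiter-Glo luminescence after 30 min at room temperature.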

Test [8] can be described thus: cAMP Responsive Elements (CRE) small molecule agonists, cell-based qHTS assay (AID 1963590). In outline: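 FRET-based beta-lactamase readout (LiveBLAzer B/G, 2 h RT) quantified CRE activation in HEK 293T CRE-bla cells after 3 h treatment with DMSO-dissolved compounds.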
The nature of test [9]: cAMP Responsive Elements (CRE) small molecule antagonists, cell-based qHTS assay (AID 1963591; active = well fitted inhibition curve with a large enough effect in the signal ratio in the repeat runs, not every such curve was filed as active; the % refers to the signal ratio). In outline:
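qHTS in CRE-bla HEK 293T cells: compound in DMSO, then 0.25 uM NKH477 (final), 3 h at 37 °C/5% CO2; beta-lactamase FRET read-out after 2 h substrate incubation.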

For test [10], the target named is Beta-2 adrenergic receptor (Homo sapiens) (UniProt P07550). Put plainly: Adrenergic beta2 receptor (ADRB2) small molecule antagonists, cell-based qHTS assay (AID 1963592). Also: nearly all actives have a fitted effect of over 50% in size. Also: potency is read from the fitted curve at half-maximal effect. In outline:
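Cells (CHO, stable ADRB2 overexpression) incubated 18-20hr at 37C; compounds added from DMSO; agonist mix (1nM isoproterenol, 100uM IBMX, 25uM Ro-20-1724) added; 0.5hr RT; d2-cAMP and anti-cAMP-cryptate added; 1hr RT; 665/615 nm read.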

Test [11] concerns the target D(2) dopamine receptor (Homo sapiens) (UniProt P14416). Briefly: Dopamine D2 receptor (DRD2) small molecule agonists, cell-based qHTS assay (AID 1963594). Also: nearly all actives have a fitted effect of over 35% in size. In short, it runs like this: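 HEK293 cells stably expressing DRD2 were cultured 24 h at 37 C, then given Ro20-1724 (0.1 mM final) and compounds for 10 min at room temperature. NKH477 (200nM) was then added for 30 min. cAMP was read by HTRF.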

Test [12] shares this target. Put plainly: Dopamine D2 receptor (DRD2) small molecule antagonists, cell-based qHTS assay (AID 1963595; active = well fitted inhibition curve with a large enough effect in the signal ratio in the repeat runs, with a control signal flat; the % refers to the signal ratio). In outline:
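Human DRD2 antagonist qHTS measuring cAMP by HTRF. The cells are exposed to compound for 10 min, then to NKH477 (200 nM) and quinpirole (12 nM) for 30 min at RT, with Ro20-1724 (0.1 mM) present throughout.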

Test [13] addresses 5-hydroxytryptamine receptor 2A (Homo sapiens) (UniProt P28223). Put plainly: 5-hydroxytryptamine receptor 2A (HTR2A) small molecule antagonists, cell-based qHTS assay (AID 1963586). Also: nearly all actives have a fitted effect of over 45% in size. In outline:
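Antagonist-mode intracellular calcium assay: DOI (4 nM) added after 5 min compound pre-incubation at room temperature to dye-loaded HTR2A-CHO cells. Fluorescence followed for 3 min, sampled every second.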

In test [14] the target is Muscarinic acetylcholine receptor M1 (Homo sapiens) (UniProt P11229). Put plainly: Cholinergic receptor muscarinic 1 (CHRM1) small molecule antagonists, cell-based qHTS assay (AID 1963588). Also: nearly all actives have a fitted effect of over 40% in size. In outline:
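CHRM1-CHO calcium-flux assay, antagonist mode. Cells were seeded 18 h, dye-loaded 1 h at 37 C and given compound for 5 min at RT, then acetylcholine was added at 50nM. FDSS fluorescence was read 3 min; 15 concentrations, three runs.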

For test [15] the target is unchanged. Put plainly: Cholinergic receptor muscarinic 1 (CHRM1) small molecule agonists, cell-based qHTS assay (AID 1963589). Also: nearly all actives have a fitted effect of over 35% in size. In short, it runs like this: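 Stable CHRM1-CHO cells (human receptor) were incubated 18 h, dye-loaded for 1 h at 37 C and exposed to test compounds for agonist activity, with calcium-dependent fluorescence followed kinetically.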
Test [16] concerns the target Beta-2 adrenergic receptor (Homo sapiens) (UniProt P07550). Put plainly: Adrenergic beta2 receptor (ADRB2) small molecule agonists, cell-based qHTS assay (AID 1963593).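 Also: CHO cells stably overexpressing human ADRB2.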 In short, it runs like this: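 CHO cells stably over-expressing ADRB2 were plated overnight at 37C, then dosed with compounds plus a stimulation mix containing 100uM IBMX and 25uM Ro-20-1724 for 0.5hr at room temperature. cAMP was measured by HTRF competition, 1hr.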

Test [17] has as its target 5-hydroxytryptamine receptor 2A (Homo sapiens) (UniProt P28223). Briefly: 5-hydroxytryptamine receptor 2A (HTR2A) small molecule agonists, cell-based qHTS assay (AID 1963587). Also: nearly all actives have a fitted effect of over 30% in size. In short, it runs like this:
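HTR2A-CHO cells, plated 18 h at 37 C/5% CO2, dye-loaded 1 h at 37 C; compounds in DMSO added by pin tool (agonist mode). Intracellular calcium flux read as kinetic fluorescence on FDSS over 2 min at 1 s intervals.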

Test [18] in a line: G protein-coupled receptor (GPCR) small molecule agonists, calcium flux assay: HEK293 wild type cell line counter screen (AID 1920065). In outline:
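In this agonist-mode screen, ATP is the positive control and DMSO the vehicle. Cells grow 18 h before a 1 h dye incubation at 37 C; signal is taken at Ex/Em 480/540 over 3 min.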

Test [19] can be described thus: p53 small molecule agonists, cell-based qHTS assay with rat liver microsomes (AID 1963578). In outline: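 p53RE-bla cells, 4,000/well, pre-incubated 5 h, then given compounds plus rat liver microsomes (0.5 mg/mL final) and NADPH (0.5 mg/mL final). Incubation 16 h at 37 C; beta-lactamase reporter read by LiveBLAzer fluorescence after 2 h at room temperature.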
Test [20] is described as follows: p53 small molecule agonists, cell-based qHTS assay (AID 1963582; active = well fitted activation curve with a large enough effect in the signal ratio in the repeat runs, not every such curve was filed as active; the % refers to the signal ratio). In outline: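 Agonist activity was scored from beta-lactamase FRET fluorescence in p53RE-bla cells treated 16 h at 37 C with compounds in DMSO, substrate incubation being 2 h at room temperature.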

Unmarked numbers belong to inactive results. Results filed as inconclusive are left out. Active and inactive are the calls of the source. Unless noted, calls follow the shape of the full dose curve.

This note sets out measurements from PubChem BioAssay (Tox21).

Sequence of Gonadotropin-releasing hormone receptor (Homo sapiens) (P30968 whole entry, looked up): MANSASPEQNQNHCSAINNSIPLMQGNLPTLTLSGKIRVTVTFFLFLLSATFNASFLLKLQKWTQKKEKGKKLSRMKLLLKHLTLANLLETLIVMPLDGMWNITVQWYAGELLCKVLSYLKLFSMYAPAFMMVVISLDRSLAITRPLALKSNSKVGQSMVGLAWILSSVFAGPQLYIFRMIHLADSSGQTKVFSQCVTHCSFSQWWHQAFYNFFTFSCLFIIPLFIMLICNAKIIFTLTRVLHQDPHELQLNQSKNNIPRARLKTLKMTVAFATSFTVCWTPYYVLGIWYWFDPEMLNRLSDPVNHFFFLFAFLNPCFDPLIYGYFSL
Sequence of KiSS-1 receptor (Homo sapiens) (Q969F8 whole entry, looked up): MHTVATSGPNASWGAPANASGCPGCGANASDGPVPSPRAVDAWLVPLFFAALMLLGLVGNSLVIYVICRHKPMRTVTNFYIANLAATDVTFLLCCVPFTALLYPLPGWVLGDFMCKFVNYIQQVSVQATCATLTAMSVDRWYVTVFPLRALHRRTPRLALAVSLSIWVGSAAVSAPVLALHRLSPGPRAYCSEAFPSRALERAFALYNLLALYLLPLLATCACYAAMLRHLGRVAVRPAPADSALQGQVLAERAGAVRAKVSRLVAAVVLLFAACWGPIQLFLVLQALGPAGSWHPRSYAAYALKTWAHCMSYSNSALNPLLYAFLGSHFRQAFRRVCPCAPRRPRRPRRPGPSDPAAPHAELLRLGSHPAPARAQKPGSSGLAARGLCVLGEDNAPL
Sequence of 5-hydroxytryptamine receptor 2A (Homo sapiens) (P28223 whole entry, looked up): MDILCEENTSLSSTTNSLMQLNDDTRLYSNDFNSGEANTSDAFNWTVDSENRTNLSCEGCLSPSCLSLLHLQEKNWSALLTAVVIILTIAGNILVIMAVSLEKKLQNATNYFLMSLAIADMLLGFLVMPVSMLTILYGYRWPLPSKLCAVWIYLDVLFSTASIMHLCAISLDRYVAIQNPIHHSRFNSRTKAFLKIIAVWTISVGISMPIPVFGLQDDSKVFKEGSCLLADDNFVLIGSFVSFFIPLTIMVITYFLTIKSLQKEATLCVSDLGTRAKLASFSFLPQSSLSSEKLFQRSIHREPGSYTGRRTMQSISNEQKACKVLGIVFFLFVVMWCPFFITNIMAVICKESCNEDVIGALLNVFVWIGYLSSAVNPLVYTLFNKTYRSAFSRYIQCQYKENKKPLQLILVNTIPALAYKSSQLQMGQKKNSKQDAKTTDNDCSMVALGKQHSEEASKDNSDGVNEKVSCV
Sequence of D(2) dopamine receptor (Homo sapiens) (P14416 whole entry, looked up): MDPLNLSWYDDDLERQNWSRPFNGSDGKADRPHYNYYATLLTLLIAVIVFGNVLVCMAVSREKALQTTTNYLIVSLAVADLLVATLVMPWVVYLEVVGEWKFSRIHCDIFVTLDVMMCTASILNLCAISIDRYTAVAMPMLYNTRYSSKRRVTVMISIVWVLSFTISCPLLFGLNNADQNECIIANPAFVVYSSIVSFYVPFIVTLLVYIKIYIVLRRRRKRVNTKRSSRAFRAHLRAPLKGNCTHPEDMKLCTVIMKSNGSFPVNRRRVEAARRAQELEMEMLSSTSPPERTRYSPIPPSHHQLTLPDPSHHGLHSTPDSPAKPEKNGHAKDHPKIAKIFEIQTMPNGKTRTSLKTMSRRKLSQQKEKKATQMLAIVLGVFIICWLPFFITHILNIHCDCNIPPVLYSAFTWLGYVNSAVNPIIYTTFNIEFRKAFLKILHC
Sequence of Beta-2 adrenergic receptor (Homo sapiens) (P07550 whole entry, looked up): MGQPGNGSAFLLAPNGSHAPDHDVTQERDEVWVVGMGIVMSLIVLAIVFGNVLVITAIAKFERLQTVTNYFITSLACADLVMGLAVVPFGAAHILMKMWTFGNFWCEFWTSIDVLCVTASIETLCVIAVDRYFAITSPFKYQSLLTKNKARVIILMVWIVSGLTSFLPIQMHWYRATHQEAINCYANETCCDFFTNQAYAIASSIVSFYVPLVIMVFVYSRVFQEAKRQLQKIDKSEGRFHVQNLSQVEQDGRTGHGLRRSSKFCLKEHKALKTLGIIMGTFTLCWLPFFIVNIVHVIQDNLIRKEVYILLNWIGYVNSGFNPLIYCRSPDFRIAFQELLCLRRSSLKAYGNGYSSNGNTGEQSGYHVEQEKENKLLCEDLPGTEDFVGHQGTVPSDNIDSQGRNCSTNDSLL
Sequence of Muscarinic acetylcholine receptor M1 (Homo sapiens) (P11229 whole entry, looked up): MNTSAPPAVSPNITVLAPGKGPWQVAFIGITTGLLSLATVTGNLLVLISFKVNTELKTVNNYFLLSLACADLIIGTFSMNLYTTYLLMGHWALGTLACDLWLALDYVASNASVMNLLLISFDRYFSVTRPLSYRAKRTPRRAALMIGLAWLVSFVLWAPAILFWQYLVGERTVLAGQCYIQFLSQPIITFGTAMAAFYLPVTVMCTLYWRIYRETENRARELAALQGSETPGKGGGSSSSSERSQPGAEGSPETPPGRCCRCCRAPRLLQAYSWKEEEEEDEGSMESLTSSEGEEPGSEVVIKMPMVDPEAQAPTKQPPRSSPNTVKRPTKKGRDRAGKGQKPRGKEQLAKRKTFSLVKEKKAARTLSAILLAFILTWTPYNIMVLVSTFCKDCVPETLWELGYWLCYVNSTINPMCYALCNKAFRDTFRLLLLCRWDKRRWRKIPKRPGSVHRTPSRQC

Take `CN[C@@H]1[C@@H](O)[C@@H](O[C@@H]2[C@H](O)[C@H](O[C@H]3OC(CN)=CC[C@H]3N)[C@@H](N)C[C@H]2N)OCC1(C)O` (some centres undefined): the Potency result in [1], in [2], in [3], in test [4], in test [5] and in test [6] was “inactive” in each case. Also, the Potency result in [7], in test [8], in test [9], in test [11] and in test [12] was “inactive” throughout. In test [10], the Potency was 2.66 µM (active).
`O=S(=O)(O)c1cc(O)ccc1O`: the Potency entry in test [1], in test [2], in test [3], in test [4], in test [13] and in [14] was “inactive” throughout. The Potency entry in [15], in test [8], in [9], in test [10], in test [16] and in test [11] was “inactive” each time. In addition, the Potency result in test [12] is “inactive”.
On to `COC(=O)c1ccc(C(=O)OC)c(C(=O)OC)c1`, for which the Potency entry in [1], in test [2], in test [3], in test [4], in [5] and in test [6] was “inactive” in each case. The Potency entry in [7], in [13], in test [17], in test [14], in [15] and in test [8] was “inactive” in each case. Moreover, the Potency entry in test [10], in [16], in [11] and in test [12] was “inactive” throughout.
As to `Nc1ccn([C@@H]2O[C@H](CO)[C@@H](O)[C@@H]2O)c(=O)n1`, the Potency result in test [1], in test [2], in test [3], in test [4], in [5] and in test [6] was “inactive” throughout. Moreover, the Potency entry in test [7], in [8], in test [9], in test [10], in test [11] and in [12] was “inactive” each time.
As for `COc1cc(C(C)(C)C)c(O)c(C(C)(C)C)c1`, the Potency result in test [1], in test [3], in test [4], in [5], in [7] and in test [13] was “inactive” each time. Moreover, the Potency entry in [17], in test [15], in [11] and in [12] was “inactive” in each case. In addition, the Potency in [2] was 48.6 µM (active).
On to `O=C(c1ccccc1)C1CCC1`, for which the Potency result in test [1], in test [2], in test [3], in test [4], in test [6] and in test [7] was “inactive” each time. Further, the Potency result in test [13], in [17], in [14], in test [15], in [8] and in [9] was “inactive” each time. Also, the Potency entry in test [10], in test [11] and in test [12] was “inactive” throughout.
Regarding `O=C(O)c1nc(Cl)c(Cl)c(Cl)c1Cl`, the Potency result in test [1], in test [3], in test [4], in test [5], in [6] and in [7] was “inactive” throughout. Also, the Potency result in test [13], in test [17], in test [14], in test [15], in test [10] and in [11] was “inactive” in each case. The Potency entry in [12] is “inactive”. Also, the Potency in test [2] was 30.6 µM (active).
On to `CCN1CCN(C(=O)N[C@@H](C(=O)N[C@@H]2C(=O)N3C(C(=O)O)=C(CSc4nnnn4C)CS[C@H]23)c2ccc(O)cc2)C(=O)C1=O`, for which the Potency result in test [1], in [2], in test [3], in test [18], in test [19] and in test [5] was “inactive” throughout. Besides, the Potency entry in test [6], in test [7], in test [20], in test [13], in test [17] and in test [14] was “inactive” throughout. Further, the Potency result in [15], in test [8], in [9] and in test [11] was “inactive” in each case.
